Screening data: PubChem BioAssay, National Center for Advancing Translational Sciences (NCATS)
Shown are actives, neighbours in structure and some others; about 4.7% of the full set was active somewhere.
HepG2 viability – HepG2 cytotoxicity, counter-screen for TGF-b inhibitors; Potency, µM (series often up to 46.1 µM), inactives show top-dose activity change, negative = cytotoxicity, actives largely listed as cytotoxic; 410,000 tested, 0.76% active; HepG2 CAGA-GFP viability, ATP luminescence, 18 h; note: potency is the fitted concentration of half-maximal effect
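HepG2 CAGA-GFP cells (1000/well, DMEM with 1% FBS) received compound, then TGF-beta at 500 pg/mL final, and were incubated 18 hours at 37 degrees C. Viability was read by CellTiter-Glo luminescence. Media-only wells were set as complete cell-killing and DMSO as no toxicity.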
TGFb inhibitor – TGF-b pathway inhibition | HepG2 CAGA-GFP TGF-b/SMAD3 reporter, GFP fluorescence, 18 h; TGF-beta stimulated, 500 pg/mL final | Potency, µM (highest dose often 46.1 µM), without a hit: at the highest dose activity, negative = inhibition, most hits filed as inhibitors | 410,000 tested, 1.2% active; note: potency is the fitted concentration of half-maximal effect; % is set by controls: 0 for no effect and ±100 for the full control effect; nearly all actives have a fitted effect of over 65% in size
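HEPG2 CAGA-GFP cells (1000/well, DMEM with 1% FBS) were pre-incubated 2 h at 37 degrees C, given compound by pin tool, then stimulated with TGF-beta at 500 pg/mL final for 18 h before per-cell GFP fluorescence imaging.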
DRD3 antagonist – antagonists of human D3 dopamine receptor. P35462. 360,000 tested, 2.5% active. D3R cells, DiscoveRx beta-arrestin luminescence, antagonist mode; active compounds read low. AID 652054. max response, negative = inhibition, %; in the data active = max response below about -50%; inconclusive = no clear call, values can overlap the other calls; note: % is set by controls: 0 for no effect and ±100 for the full control effect
Target sequence (P35462 whole entry, looked up): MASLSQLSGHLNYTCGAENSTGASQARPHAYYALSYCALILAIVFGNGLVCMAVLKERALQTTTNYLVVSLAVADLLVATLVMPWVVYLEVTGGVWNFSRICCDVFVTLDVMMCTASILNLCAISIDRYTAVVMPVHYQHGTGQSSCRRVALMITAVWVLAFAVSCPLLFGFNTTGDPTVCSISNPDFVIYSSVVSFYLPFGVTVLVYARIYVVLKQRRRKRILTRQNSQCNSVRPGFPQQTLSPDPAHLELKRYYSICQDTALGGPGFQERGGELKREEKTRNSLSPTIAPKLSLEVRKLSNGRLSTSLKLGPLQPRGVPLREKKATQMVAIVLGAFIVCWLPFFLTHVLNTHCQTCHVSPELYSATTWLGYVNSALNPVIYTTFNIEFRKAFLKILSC
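Cells plated overnight at 1500 cells/well, then exposed to library compounds with dopamine controls for 90 minutes at 37 degrees C. DiscoveRx reagent added for 30–60 minutes at room temperature; luminescence read, quantitative HTS format.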
ATXN viability – cell viability loss in ATXN counter-screen; S2 cells (HEK-293 line with an ATXN2-luciferase reporter) viability, CellTiter-Fluor protease fluorescence, 24 h; Potency, µM (titrated, usually from 56.7 µM), usual class: cytotoxic; 400,000 tested, 0.49% active; AID 651635; note: potency is the fitted concentration of half-maximal effect; nearly all actives have a fitted effect of over 40% in size
ATXN2 expr inh – reduces ATXN2 reporter expression in HEK-293 cells; HEK-293 ATXN2-luciferase reporter, luminescence, 24 h; Potency, µM (top dose mostly 57 µM), without a hit: at the highest dose activity change, negative = inhibition, hits mostly inhibitors; 360,000 tested, 0.72% active; AID 1745845; note: potency is the fitted concentration of half-maximal effect; % is set by controls: 0 for no effect and ±100 for the full control effect; nearly all actives have a fitted effect of over 55% in size
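qHTS (up to 57 uM final) was run with 24 h compound exposure of reporter cells at 37 °C. Each well was multiplexed: SteadyGlo luminescence measured ATXN2-luciferase expression after a fluorogenic Gly-Phe-AFC viability readout (25 uM final).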
DRD3 agonist – activates the human D3 dopamine receptor. P35462. D3R DiscoveRx beta-arrestin cells, luminescence, 90 min. max activation, %. 410,000 tested, 0.58% active. AID 652048; in the data active = max activation above about 30%; note: 0% is about no effect
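Cells at 1500/well, incubated overnight, then treated with pinned compounds (dopamine as control) for 90 min at 37 degrees C. DiscoveRx reagent added for 30 - 60 minutes at room temperature; luminescence read.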
Starred values were filed as active, the others as inactive; i = inactive; u = inconclusive; x = not tested or not shown; + = active, no number. Unless noted, calls come from the whole dose curve; as a rule, active = well fitted curve in the direction sought with a large enough effect; inconclusive = small, poorly fitted or top-dose-only effect, or another doubt; inactive = no such curve, though single readings can be large; an effect the other way counts as inactive or inconclusive.

SMILES | HepG2 viability | TGFb inhibitor | DRD3 antagonist | ATXN viability | ATXN2 expr inh | DRD3 agonist
CCCCCCCCCCOC(=O)Cn1c(COc2ccccc2)[n+](C)c2ccccc21 | -109% | 11µM* | -17 | u | x | -3
O=C(O)C1CCCCC1C(=O)Nc1ccccc1Cl (centres undefined) | -3% | 3% | 24 | i | -2% | 13
C=CSc1sc(Cl)c(N2CCOCC2)c1[N+](=O)[O-] | -3% | -4% | 10 | i | -7% | 1
CCOC(=O)c1c(C)oc2cc(Cl)c(O)c(CN(C)C)c12 | 20% | 4% | 6 | i | 60% | 6
CCOc1ccc(S(=O)(=O)Nc2ccc3c(c2)CCCN3S(=O)(=O)c2ccc(C)cc2)cc1 | 6% | -13% | x | u | -28% | -5
Cc1cccc(-n2[nH]c3c4c(ccc3c2=O)C(=O)c2ccccc2C4=O)c1 | -3% | 6% | -64* | i | -6% | -5
Cc1cccc(NC(=O)CN2C(=O)COc3ccc(S(=O)(=O)Nc4ccccc4)cc32)c1C | -14% | -22% | x | i | 6% | -14
CCn1c2ccccc2c2cc(CN3CCN(S(=O)(=O)Cc4ccccc4)CC3)ccc21 | -24% | 0% | 1 | i | -13% | -6
COc1ccc(S(=O)(=O)N(CC(=O)Nc2ccccc2Cl)Cc2ccccc2)cc1 | -12% | 3% | x | u | -20% | -3
Cc1cccc(-c2[nH]ncc2-c2ccc3ncccc3n2)n1 | x | x | x | x | 6% | x
COc1ccc(CCNC(=O)c2ccc3c(c2)CCN3S(=O)(=O)c2ccccc2)cc1OC | -22% | -9% | x | u | 0% | 8
CCCCN(CC)CCNC(=O)c1cc2c(=O)[nH]c3ccccc3c2s1 | -2% | -1% | -54* | u | -19% | -23
CC1Cc2ccccc2N1S(=O)(=O)c1cccc(C(=O)NCc2ccccn2)c1 (centres undefined) | 20µM* | u | -3 | i | x | 0
COc1cc2c(cc1OC)CN(Cc1ccc(OC)c(C)c1OC)CC2 | -20% | 5% | -77* | i | -22% | -7
CCS/C(N)=N/N=C/c1cc(C)ccc1O | -56% | -9% | -53* | i | 52% | -6
CCc1ccc(OCC(=O)N(Cc2cccs2)c2ccc(Cl)cc2)cc1 | -33% | 16µM* | x | u | -31% | -5
CCOc1cc(/C=N/N=C(N)N)ccc1OCc1ccc(Cl)cc1 | -95% | u | 0 | 32µM* | u | -10
CCCCNC(=O)Cn1nc(N2CCN(c3ccccc3OC)CC2)ccc1=O | -38% | -25% | x | i | 0% | -9
CC(=O)N1CCOc2cc(S(=O)(=O)NC(C)c3ccccc3)c(Cl)cc21 (centres undefined) | -7% | 2% | -61* | i | -11% | -15
O=[N+]([O-])c1ccc(NC(=S)NCCc2ccc(F)cc2)cc1 | 13µM* | u | -19 | u | u | -6
C/C(Cn1nnc([N+](=O)[O-])n1)=N\NC(=O)c1ccc(Cl)c(Cl)c1 | 14µM* | 10µM* | -16 | u | u | -2
Nc1c(Cl)cc(C2=NCCn3nc4cc([N+](=O)[O-])ccc4c32)cc1Cl | -13% | 29% | 74 | i | -8% | -10
CC(=O)NN1C(=O)/C(=C\c2ccc(Br)o2)SC1=S | -20% | 0% | -59* | i | -28% | -4
COc1ccc(Cl)cc1NC(=O)Cn1c(=O)n(CCC(=O)NCc2ccc3c(c2)OCO3)c(=O)c2ccccc21 | -4% | -5% | x | u | -11% | 7
CCOC(=O)c1cc(-c2ccc(F)cc2)n(CCC(=O)NC2CCN(Cc3ccccc3)CC2)c1C | 13µM* | u | -29 | u | u | -15
SMILES | HepG2 viability | TGFb inhibitor | DRD3 antagonist | ATXN viability | ATXN2 expr inh | DRD3 agonist
CC(C)c1nnc(NC(=O)c2nc(S(=O)(=O)Cc3ccccc3F)ncc2Cl)s1 | -104% | 13µM* | -51* | 7.1µM* | 10µM* | -6
Cc1cccc(-n2ncc(C(=O)N3CCN(C4CCCCC4)CC3)c2C2CCN(C(=O)OC(C)(C)C)CC2)c1 | -18% | 8.9µM* | x | x | x | -18
COCc1oc2ccc(NS(=O)(=O)c3ccc(C)cc3)cc2c1C(=O)OC | -16% | -21% | x | x | x | 9
COC(=O)c1c(-c2ccc(OC)cc2)oc2ccc(-c3ccc(OC)nc3)cc12 | -25% | -11% | 22 | i | -13% | 40*
CCn1c(=N)n(CCOc2ccc(Br)cc2)c2ccccc21 | -99% | 8.9µM* | x | x | x | 9
CCc1nc2c(OCc3ccc(C(F)(F)F)cc3)cccn2c1N(C)C(=O)c1ccc(C)cc1 | -46% | u | -66* | u | u | -14
COc1ccc(OC)c(CNC(=O)C2COc3ccccc3C2)c1 (centres undefined) | -6% | -15% | x | i | -8% | -14
Cn1c(=O)c2c(SCC(=O)NCC3CCCO3)nc(-c3cccc(F)c3)nc2n(C)c1=O (centres undefined) | 8% | -13% | x | i | -4% | -6
CC1CCCN(CCC(=O)Nc2ccc(Br)cc2)C1 (centres undefined) | -29% | -1% | -86* | i | -16% | -32
Cn1c(=N)n(CC(=O)c2ccc(Br)s2)c2ccccc21 | -52% | 1% | u | u | 23% | 8
CC(C)n1cc(CN2CCC(n3nccc3NC(=O)Cc3ccccc3)CC2)cn1 | 7% | 2% | -15 | i | 3% | -18
O=C1CCC2S/C(=C/Nc3ccc(C(F)(F)F)cc3)C(=O)N12 (centres undefined) | -2% | -4% | -19 | i | 2.8µM* | 3
CC(C)c1nnc(N2C(=O)c3oc4ccccc4c(=O)c3C2c2ccccc2F)s1 (centres undefined) | 11% | 2% | x | i | 3% | 9
O=C(NCCN1CCN(C(=O)c2ccc(Br)cc2)CC1)c1ccc(Br)cc1 | -13% | u | -98* | i | -28% | -24
O=C(CNC(=O)OCc1ccccc1)NCC(=O)N1CCCC1C(=O)OCc1ccccc1 (centres undefined) | 11µM* | u | u | i | -12% | -14
CC1(C)OC(=O)CC1C(=O)NCc1ccccc1 (centres undefined) | -1% | -9% | 14 | i | -6% | 0
O=C(COc1cc(F)ccc1[N+](=O)[O-])N1N=C(c2cccs2)CC1c1ccco1 (centres undefined) | 0% | -5% | -55* | i | 10% | -2
CCC1Nc2ncnc(N3CCN(c4ccccc4)CC3)c2N(Cc2ccc(Br)cc2)C1=O (centres undefined) | -6% | -31% | + | i | -26% | -88
CN(Cc1ccccc1)Cc1ccccc1 | x | x | x | x | x | -18
